In ChEMBL document CHEMBL4513216, “Probing the Open Global Health Chemical Diversity Library for Multistage-Active Starting Points for Next-Generation Antimalarials” (ACS Infect Dis, 2020):
The campaign covered roughly 68,000 compounds. About 2,700 (4%) showed an effect of 50% or more. The list comes from a sample in which strong results are over-represented; it also holds similar structures and randomly drawn compounds.

What follows are molecules tested on Plasmodium berghei (assay: Screen against P. berghei liver stage (PbLuc), transformed with Luciferase, at 2uM). Conditions: tested at 2 uM.
Format: functional, HepG2

| SMILES | INHIBITION |
| --- | --- |
| Cc1cccc(CNC2CC3(CCN(CCO)CC3)c3ccccc32)n1 (stereo unspecified) | 34.02% |
| CCOCCOC(C)C(=O)NCc1cn2cc(Cl)ccc2n1 (stereo unspecified) | 52.74% |
| COc1ccc(C(=O)NCCCNc2ncccn2)cc1F | 5.28% |
| COC(=O)c1ccc(N2CCN(C(=O)c3cnn(C)c3)C(C)C2)cc1 (stereo unspecified) | 47.57% |
| O=C(O)CC(CC(=O)NCCc1cccs1)c1cccs1 (stereo unspecified) | 17.25% |
| CCOC(=O)[C@]12CCCN(Cc3nccs3)C[C@H]1CN(C(C)C)C2 | 34.47% |
| CCc1nc(C)c(CN2CCN(c3ncnc4c(C)csc34)CC2)[nH]1 | -3.25% |
| Cc1ccc(N(CC(=O)N2CCCCC2)C(=O)C2CCCO2)cc1 (stereo unspecified) | -82.35% |
| CCn1nc(C)c2c1cnn2CCNS(=O)(=O)c1ccccc1 | 0.36% |
| Cc1noc(C)c1CN1CCC2(CC1)NC(=O)CC2c1ccncc1 (stereo unspecified) | -12.36% |
| CN(C(=O)C1CCOCC1)[C@@H]1CCC[C@@H](N2CCCC2)[C@@H]1O | -29.66% |
| CC(C)c1nc2c(n1C)CCN(CC(=O)Nc1cccnc1)C2 | -14.17% |
| Cn1c(C(F)(F)F)nn(CCNC(=O)Nc2ccccc2Cl)c1=O | 64.74% |
| O=C(N[C@@H]1CCC[C@@H](N2CCOCC2)[C@@H]1O)c1cc2ccccc2[nH]1 | 8.26% |
| Cc1ccc(CNC(=O)N(Cc2ccccc2F)C2CC2)cn1 | 70.41% |
| COc1ncc(CN2CCC3(CCNC(=O)CC3)CC2)cn1 | 0.85% |
| CCN1N=C(C(=O)N2CCCC(c3noc(C)n3)C2)CCC1=O (stereo unspecified) | 10.23% |
| CN1CCN(S(=O)(=O)c2cccc(S(=O)(=O)C3CCS(=O)(=O)C3)c2)CC1 (stereo unspecified) | 28.43% |
| CCn1[nH]c(C)c2c(C(F)(F)C(F)(F)F)cc(=O)nc1-2 | 1.01% |
| CN(C)Cc1cnc2n1CCN(C(=O)Cc1cccc(F)c1)CC2 | 54.82% |
| CCC1CN(CC(=O)N2CCC2)CCN1CCOC (stereo unspecified) | 24.15% |
| CCCNC(=O)C(C)Oc1ccc(F)cc1 (stereo unspecified) | 23.68% |
| COCCN1CC(Nc2nc(C(C)C)nc3c2cnn3C)CC1=O (stereo unspecified) | 57.34% |
| CCS(=O)(=O)N(C)C1CCN(C(=O)c2cc(C)cc(C)c2)CC1 | -37.02% |
| CCc1nsc(NC2CCOC3(CCCC3)C2)n1 (stereo unspecified) | -9.6% |
| CCc1nc(CN(C)C2CCN(Cc3nc(C4CC4)no3)C2)no1 (stereo unspecified) | -45.03% |

| SMILES | INHIBITION |
| --- | --- |
| CN(CC(=O)NCCC#N)C(c1ccccc1)c1ccc(F)cc1 (stereo unspecified) | 13.11% |
| CCn1cc(NC(=O)C2CCN(Cc3noc(C4CC4)n3)CC2)cn1 | 66.2% |
| CC(C)(NCCOc1ccc(CC#N)cc1)c1nccs1 | 56.89% |
| CCC1(C(=O)O)CCCN(C(=O)c2ccc(O)c(Cl)c2)C1 (stereo unspecified) | -2.86% |
| Cc1cnn(CC2CN(CC(=O)N(C)Cc3ccsc3)CCO2)c1 (stereo unspecified) | 47.84% |
| COc1cccc2c1ccn2CCNC(=O)CC(C)C | -55.67% |
| CCn1nc(C)c(CN(CCOC)C(=O)c2ccccc2N(C)C)c1C | 15.74% |
| CC(Oc1ccccc1)C(=O)N1CCCN(Cc2nccn2C)CC1 (stereo unspecified) | -12.05% |
| N[C@H]1CN(C(=O)c2ccccc2OCc2ccccc2)C[C@@H]1C1CC1 | 13.86% |
| Cc1noc(C)c1CN1C[C@@H](OCc2ccccn2)[C@H]2OCCC[C@H]21 | -44.88% |
| Cc1nc(C(=O)N(C)[C@@H]2CCC[C@@H](Oc3ccccc3)[C@@H]2O)co1 | 9.47% |
| CCC(=O)NCc1cc(C2CC2)n(C2CCCC2)n1 | 50.7% |
| O=C(COCc1ccco1)Nc1cc(C(F)(F)F)c[nH]c1=O | 66.2% |
| Cc1nc(N(C)Cc2cccc(O)c2)nc2cc(S(C)(=O)=O)ccc12 | 33.4% |
| CC(Cn1ccnc1)NC(=O)N(C)Cc1ccsc1 (stereo unspecified) | 26.85% |
| CN(C)CCOCC1CN(Cc2cccs2)Cc2ccnn2C1 (stereo unspecified) | -85.93% |
| COc1ccc(-c2nnc(SCC(=O)NCC(C)C)[nH]2)c(OC)c1 | -8.24% |
| COCCN(Cc1ccc(C)o1)C(=O)Nc1nnc(C(F)F)s1 | -44.8% |
| O=C(NC[C@H]1C[C@@H]2CN(C(=O)c3ccco3)C[C@@H]2O1)c1ccsc1 | 34.93% |
| CC(C)c1nnc2n1CCN(Cc1nc(-c3ccoc3)no1)C2 | 7.01% |
| O=C1CC(c2ccccc2)C2(CCN(Cc3ccncc3)CC2)N1 (stereo unspecified) | 54.07% |
| CC(c1ccc(S(C)(=O)=O)cc1)N(C)C(=O)c1ccccc1I (stereo unspecified) | 6.85% |
| CC(=O)N1CCCN(C(=O)NCCNc2cnccn2)CC1 | 64.71% |
| CCc1cnc(CNC(=O)NCCc2ccc(O)cc2)s1 | 47.59% |
| Cn1ccnc1-c1ccc(NCc2cn3c(n2)SCC3)nn1 | -75.92% |
